# Reference: PubChem BioAssay (Tox21)
# Several values for one entry are separate records, joined by “and”; a condition that tells them apart may be missing. Identical values can stand only once. Inconclusive results are not listed. A call without a number means that no potency is given here. Some structures have more than one record in an assay (separate samples or runs), and their calls can disagree. Activity calls are given as the source filed them. Calls follow the shape of the dose curve; as a rule, active = well fitted curve in the direction sought with a large enough effect in the repeat runs; inconclusive = weak or mixed curves; inactive = no such curve, though single readings can be large; an effect the other way counts as inactive or inconclusive.
# Columns and labels:
# [1] = Human pregnane X receptor (PXR) small molecule agonists, qHTS cell viability counter screen (AID 1346977); also: nearly all actives have a fitted effect of over 50% in size
# Method in brief: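 PXR-Luc HepG2 cells in medium with 5% charcoal-stripped FBS were pre-incubated 5hr, then exposed to compounds for 24hr at 37C. Viability was read in the same wells by CellTiter-Fluor fluorescence, reagent added after 23hr with a 1hr incubation.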
# [2] = Caspase-3/7 induction in HepG2 cells by small molecules, qHTS assay (AID 1346978); also: nearly all actives have a fitted effect of over 15% in size; also: potency is read from the fitted curve at half-maximal effect
# Method in brief: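 Wild-type HepG2 cells (2,000/well) were settled 5 h at 37 C, 5% CO2, then exposed to compounds in DMSO for 17 h. Caspase-3/7 activity was read by luminescence 30 min after adding Caspase-Glo 3/7 reagent at room temperature.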
# [3] = Caspase-3/7 induction in CHO-K1 cells by small molecules, qHTS cell viability counter screen (AID 1346979); also: nearly all actives have a fitted effect of over 35% in size; also: potency is read from the fitted curve at half-maximal effect
# Method in brief: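 Wild-type CHO-K1 cells were seeded at 1,500 per well, rested 5hr at 37 C, then exposed to compounds in DMSO. After 16hr, CellTiter-Fluor reagent was added and fluorescence read 1hr later as the viability measure.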
# [4] = Caspase-3/7 induction in CHO-K1 cells by small molecules, qHTS assay (AID 1346980); also: nearly all actives have a fitted effect of over 15% in size
# Method in brief: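 Wild-type cells were seeded at 1,500 per well and settled 5 hr at 37 C, 5% CO2, then exposed to DMSO-dissolved compounds for 17 hr. Caspase-Glo 3/7 reagent was added, and luminescence was read after 30min at room temperature.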
# [5] = Caspase-3/7 induction in HepG2 cells by small molecules, qHTS cell viability counter screen (AID 1346981); also: series mostly up to about 92 µM; nearly all actives have a fitted effect of over 30% in size
# Method in brief: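 Fluorescence read-out of live-cell protease activity (CellTiter-Fluor) after 1 hr with reagent. This was measured in the same wells as the caspase-3/7 luminescence, on HepG2 cells exposed to DMSO-dissolved compounds for 16 hr at 37 C.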
# [6] = target: Nuclear receptor subfamily 1 group I member 2 (Homo sapiens) (UniProt O75469); assay: Human pregnane X receptor (PXR) small molecule agonists, qHTS assay (AID 1346982); also: nearly all actives have a fitted effect of over 35% in size; also: potency is read from the fitted curve at half-maximal effect
# Method in brief: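 HepG2 PXR-Luc reporter line, 5% charcoal-stripped FBS; 5 hr pre-incubation, compound (DMSO) 24 hr at 37 C/5% CO2; ONE-Glo 30 min RT; luminescence read-out.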
# [7] = target: Nuclear receptor subfamily 1 group I member 2 (Rattus norvegicus) (UniProt Q9R1A7); assay: Rat pregnane X receptor (rPXR) activation by small molecules, qHTS assay (AID 1346983); details: rPXR luciferase reporter cells, One-Glo luminescence, 24 h; stronger effect = higher value; also: nearly all actives have a fitted effect of over 20% in size
# Method in brief: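 Cell-based rPXR luciferase reporter assay, 2,000 cells per well, rested 5hr at 37 C before compound addition in DMSO, then 24 hr at 37 C. One-Glo reagent was added and luminescence read after 30 min at room temperature.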
# [8] = target: Nuclear receptor subfamily 1 group I member 2 (Homo sapiens) (UniProt O75469); assay: CYP3A4 induction through human pregnane X receptor (PXR) by small molecules, qHTS assay (AID 1346984); also: nearly all actives have a fitted effect of over 40% in size; also: potency is read from the fitted curve at half-maximal effect
# Method in brief: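 HepG2-derived DPX-2 line carrying PXR plus a CYP3A4-promoter luciferase reporter; cells plated 5 hr, compound-exposed 24 hr at 37C. CYP3A4 activity probed with 3uM (final) Luciferin-IPA for 3hr, then luciferase read after One-Glo.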
# [9] = target: Nuclear receptor subfamily 1 group I member 2 (Homo sapiens) (UniProt O75469); assay: Human pregnane X receptor (PXR) activation by small molecules, qHTS assay (AID 1346985); also: nearly all actives have a fitted effect of over 40% in size
# Method in brief: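 DPX-2 cells (HepG2 co-transfected with a PXR response element and a CYP3A4-promoter luciferase construct) were seeded at 2,000 per well, rested 5 hr at 37C, then exposed to DMSO-dissolved compounds for 24 hr. Activation was read as luciferase luminescence.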
# [10] = target: Cytochrome P450 2D6 (Homo sapiens) (UniProt P10635); assay: Cytochrome P450 Family 2 Subfamily D Member 6 (CYP2D6) small molecule antagonists: luciferase reporter qHTS assay (AID 1671196); also: nearly all actives have a fitted effect of over 50% in size; also: potency is read from the fitted curve at half-maximal effect
# Method in brief: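 Luminogenic proluciferin substrate, CYP2D6 enzyme; 10 min RT preincubation with compound, NADPH regeneration system added, 1 h RT. Stop/detection reagent, 20 min RT, luminescence read (RLU). Signal proportional to CYP activity.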
# [11] = target: Cytochrome P450 2C19 (Homo sapiens) (UniProt P33261); assay: Cytochrome P450 Family 2 Subfamily C Member 19 (CYP2C19) small molecule antagonists: luciferase reporter qHTS assay (AID 1671197); also: nearly all actives have a fitted effect of over 65% in size; also: potency is read from the fitted curve at half-maximal effect
# Method in brief: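 CYP2C19 P450-Glo, 1536-well qHTS. Cpd + enzyme/proluciferin substrate 10 min RT; + NADPH regen, 37C 1 h; stop with luciferin detection reagent, 20 min RT, luminescence (RLU). Pos ctrl ketoconazole.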
# [12] = target: Cytochrome P450 2C9 (Homo sapiens) (UniProt P11712); assay: Cytochrome P450 Family 2 Subfamily C Member 9 (CYP2C9) small molecule antagonists: luciferase reporter qHTS assay (AID 1671198); also: series mostly up to about 120 µM; nearly all actives have a fitted effect of over 50% in size
# Method in brief: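 CYP2C9 activity was measured with a P450-Glo proluciferin substrate. Enzyme–substrate mix was held with compound for 10 min at room temperature, then NADPH regeneration solution was added for 1 h at 37C. Luciferin product was read as luminescence.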
# [13] = target: Cytochrome P450 1A2 (Homo sapiens) (UniProt P05177); assay: Cytochrome P450 Family 1 Subfamily A Member 2 (CYP1A2) small molecule antagonists: luciferase reporter qHTS assay (AID 1671199); also: nearly all actives have a fitted effect of over 50% in size; also: potency is read from the fitted curve at half-maximal effect
# Method in brief: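 Luminescence readout (relative luminescence units) after luciferin detection reagent, 20 min RT. Preceded by 1 h room-temperature CYP1A2 reaction with NADPH regeneration solution following 10 min compound preincubation with enzyme and proluciferin substrate. Furafylline positive control.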
# [14] = target: Voltage-gated inwardly rectifying potassium channel KCNH2 (Homo sapiens) (UniProt Q12809); assay: Human Ether-a-go-go-Related Gene (hERG) channel small molecule antagonists: fluorescence cell-based qHTS assay (AID 1671200); also: nearly all actives have a fitted effect of over 50% in size; also: potency is read from the fitted curve at half-maximal effect
# Method in brief: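 U2OS cells expressing the channel were plated at 1000 cells/well, incubated overnight at 37 C, then loaded with FluxOR II thallium-sensitive dye for 1 h at room temperature in the dark, with a further 10 min at room temperature before stimulation.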
# [15] = target: Cytochrome P450 3A4 (Homo sapiens) (UniProt P08684); assay: Cytochrome P450 Family 3 Subfamily A Member 4 (CYP3A4) small molecule antagonists: luciferase reporter qHTS assay (AID 1671201)
# Method in brief: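 P450-Glo CYP3A4 system with proluciferin substrate; compounds preincubated 10 min RT with enzyme-substrate mix, then NADPH regeneration added for 1 h RT. Detection reagent 20 min, luminescence read as relative luminescence units.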
# Chain of Cytochrome P450 3A4 (Homo sapiens) (P08684 whole entry, looked up): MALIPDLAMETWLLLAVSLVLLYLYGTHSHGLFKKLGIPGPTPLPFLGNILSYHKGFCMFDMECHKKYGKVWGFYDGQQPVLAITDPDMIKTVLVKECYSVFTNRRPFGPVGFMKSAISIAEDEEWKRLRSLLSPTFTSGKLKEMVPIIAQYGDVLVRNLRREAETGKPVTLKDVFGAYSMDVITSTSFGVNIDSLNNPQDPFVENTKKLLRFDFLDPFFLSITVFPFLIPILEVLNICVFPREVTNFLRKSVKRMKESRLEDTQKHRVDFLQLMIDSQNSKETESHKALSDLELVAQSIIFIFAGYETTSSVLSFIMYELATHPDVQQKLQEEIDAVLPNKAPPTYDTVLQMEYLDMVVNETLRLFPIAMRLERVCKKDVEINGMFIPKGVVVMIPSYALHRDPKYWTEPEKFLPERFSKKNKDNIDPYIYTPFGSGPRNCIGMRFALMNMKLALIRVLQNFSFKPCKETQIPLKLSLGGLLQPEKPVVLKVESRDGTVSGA
# Chain of Cytochrome P450 2C9 (Homo sapiens) (P11712 whole entry, looked up): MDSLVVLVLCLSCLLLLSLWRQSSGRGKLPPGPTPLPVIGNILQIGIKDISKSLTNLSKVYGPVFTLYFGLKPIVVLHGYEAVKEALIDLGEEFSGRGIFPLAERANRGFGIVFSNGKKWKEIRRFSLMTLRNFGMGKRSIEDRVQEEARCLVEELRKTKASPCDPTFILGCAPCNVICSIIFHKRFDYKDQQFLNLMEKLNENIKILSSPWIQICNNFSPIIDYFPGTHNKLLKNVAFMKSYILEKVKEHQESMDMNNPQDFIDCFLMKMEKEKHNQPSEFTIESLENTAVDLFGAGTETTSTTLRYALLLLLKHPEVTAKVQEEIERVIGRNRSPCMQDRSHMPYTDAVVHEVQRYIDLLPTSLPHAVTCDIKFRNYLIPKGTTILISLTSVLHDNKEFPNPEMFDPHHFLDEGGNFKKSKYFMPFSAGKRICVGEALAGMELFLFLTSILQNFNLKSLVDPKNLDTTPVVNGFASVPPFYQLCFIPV
# Chain of Cytochrome P450 2D6 (Homo sapiens) (P10635 whole entry, looked up): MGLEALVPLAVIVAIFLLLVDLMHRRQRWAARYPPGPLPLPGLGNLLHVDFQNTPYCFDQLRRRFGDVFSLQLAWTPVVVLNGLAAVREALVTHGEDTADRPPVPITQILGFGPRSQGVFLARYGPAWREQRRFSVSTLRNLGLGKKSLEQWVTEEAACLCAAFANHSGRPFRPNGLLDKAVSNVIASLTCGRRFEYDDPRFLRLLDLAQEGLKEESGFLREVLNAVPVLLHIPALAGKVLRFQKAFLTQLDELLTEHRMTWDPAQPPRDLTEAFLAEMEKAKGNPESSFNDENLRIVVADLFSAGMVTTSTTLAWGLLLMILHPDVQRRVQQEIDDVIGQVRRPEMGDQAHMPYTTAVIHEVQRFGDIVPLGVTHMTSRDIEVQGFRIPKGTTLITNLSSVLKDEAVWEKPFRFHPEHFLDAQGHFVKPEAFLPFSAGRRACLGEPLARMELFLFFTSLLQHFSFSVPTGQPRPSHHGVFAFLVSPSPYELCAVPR
# Chain of Cytochrome P450 2C19 (Homo sapiens) (P33261 whole entry, looked up): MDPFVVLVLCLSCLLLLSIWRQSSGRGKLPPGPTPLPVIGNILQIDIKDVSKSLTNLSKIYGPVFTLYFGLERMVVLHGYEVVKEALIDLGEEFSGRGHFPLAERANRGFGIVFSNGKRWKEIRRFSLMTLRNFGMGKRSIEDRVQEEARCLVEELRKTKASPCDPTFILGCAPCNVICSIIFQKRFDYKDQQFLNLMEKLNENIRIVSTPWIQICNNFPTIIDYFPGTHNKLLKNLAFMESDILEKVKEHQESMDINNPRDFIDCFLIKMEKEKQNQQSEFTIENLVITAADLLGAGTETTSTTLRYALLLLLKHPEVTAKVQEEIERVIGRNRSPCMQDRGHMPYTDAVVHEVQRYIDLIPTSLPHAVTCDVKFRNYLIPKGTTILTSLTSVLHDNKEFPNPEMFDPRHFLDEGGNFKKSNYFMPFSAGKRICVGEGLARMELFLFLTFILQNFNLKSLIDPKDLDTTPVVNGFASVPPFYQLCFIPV
# Chain of Voltage-gated inwardly rectifying potassium channel KCNH2 (Homo sapiens) (Q12809 whole entry, looked up): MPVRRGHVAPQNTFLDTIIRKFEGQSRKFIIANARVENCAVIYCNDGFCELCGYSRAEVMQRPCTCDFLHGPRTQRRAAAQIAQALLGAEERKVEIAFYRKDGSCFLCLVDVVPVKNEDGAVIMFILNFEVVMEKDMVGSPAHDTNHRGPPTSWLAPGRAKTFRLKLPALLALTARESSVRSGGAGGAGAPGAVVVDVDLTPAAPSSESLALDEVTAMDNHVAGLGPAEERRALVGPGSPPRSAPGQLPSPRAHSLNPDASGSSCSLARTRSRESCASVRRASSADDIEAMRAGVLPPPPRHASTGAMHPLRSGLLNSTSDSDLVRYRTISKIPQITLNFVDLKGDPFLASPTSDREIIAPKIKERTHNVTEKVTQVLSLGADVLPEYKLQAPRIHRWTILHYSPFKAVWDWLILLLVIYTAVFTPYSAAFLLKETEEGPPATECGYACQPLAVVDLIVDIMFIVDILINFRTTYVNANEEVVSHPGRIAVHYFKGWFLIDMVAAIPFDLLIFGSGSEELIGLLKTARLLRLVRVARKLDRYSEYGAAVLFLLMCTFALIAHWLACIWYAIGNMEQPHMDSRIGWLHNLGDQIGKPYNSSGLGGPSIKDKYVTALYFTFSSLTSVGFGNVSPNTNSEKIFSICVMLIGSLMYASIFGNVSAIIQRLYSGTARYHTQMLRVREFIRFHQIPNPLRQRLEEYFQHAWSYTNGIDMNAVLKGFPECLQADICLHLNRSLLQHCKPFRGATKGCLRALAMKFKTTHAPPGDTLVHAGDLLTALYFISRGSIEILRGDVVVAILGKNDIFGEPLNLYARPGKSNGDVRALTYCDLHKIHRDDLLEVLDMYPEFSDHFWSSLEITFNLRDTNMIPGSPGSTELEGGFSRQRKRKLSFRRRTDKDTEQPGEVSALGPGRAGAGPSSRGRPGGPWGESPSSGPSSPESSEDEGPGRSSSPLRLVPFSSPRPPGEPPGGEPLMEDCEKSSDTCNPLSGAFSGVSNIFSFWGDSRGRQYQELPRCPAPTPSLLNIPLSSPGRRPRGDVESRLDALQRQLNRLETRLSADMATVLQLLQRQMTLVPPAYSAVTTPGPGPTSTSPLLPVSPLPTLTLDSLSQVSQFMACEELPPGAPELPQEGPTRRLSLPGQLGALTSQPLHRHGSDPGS
# Chain of Cytochrome P450 1A2 (Homo sapiens) (P05177 whole entry, looked up): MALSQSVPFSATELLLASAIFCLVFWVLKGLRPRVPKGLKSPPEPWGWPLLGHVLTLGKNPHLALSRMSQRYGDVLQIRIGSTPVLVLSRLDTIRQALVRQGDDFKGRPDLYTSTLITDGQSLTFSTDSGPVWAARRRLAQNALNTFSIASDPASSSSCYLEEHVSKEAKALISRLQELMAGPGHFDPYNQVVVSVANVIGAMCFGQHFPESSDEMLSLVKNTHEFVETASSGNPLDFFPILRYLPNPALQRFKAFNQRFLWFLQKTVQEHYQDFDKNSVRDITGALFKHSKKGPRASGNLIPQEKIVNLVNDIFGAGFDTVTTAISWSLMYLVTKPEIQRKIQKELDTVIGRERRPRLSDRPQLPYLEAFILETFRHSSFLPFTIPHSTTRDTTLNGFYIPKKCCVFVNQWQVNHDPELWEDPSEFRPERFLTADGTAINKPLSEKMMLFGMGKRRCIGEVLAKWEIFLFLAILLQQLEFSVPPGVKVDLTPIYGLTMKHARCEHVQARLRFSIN
# Chain of Nuclear receptor subfamily 1 group I member 2 (Homo sapiens) (O75469 whole entry, looked up): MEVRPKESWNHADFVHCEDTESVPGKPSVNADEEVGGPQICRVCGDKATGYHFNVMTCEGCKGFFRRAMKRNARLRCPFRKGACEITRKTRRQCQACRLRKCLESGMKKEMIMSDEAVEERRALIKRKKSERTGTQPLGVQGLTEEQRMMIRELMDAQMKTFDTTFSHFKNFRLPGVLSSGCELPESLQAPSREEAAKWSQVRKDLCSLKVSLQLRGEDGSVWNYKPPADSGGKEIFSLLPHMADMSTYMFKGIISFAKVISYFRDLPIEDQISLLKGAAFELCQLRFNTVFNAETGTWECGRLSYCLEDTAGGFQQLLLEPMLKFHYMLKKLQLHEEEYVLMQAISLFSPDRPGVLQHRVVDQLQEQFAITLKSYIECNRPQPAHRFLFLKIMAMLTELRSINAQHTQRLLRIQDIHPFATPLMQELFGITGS
# Chain of Nuclear receptor subfamily 1 group I member 2 (Rattus norvegicus) (Q9R1A7 whole entry, looked up): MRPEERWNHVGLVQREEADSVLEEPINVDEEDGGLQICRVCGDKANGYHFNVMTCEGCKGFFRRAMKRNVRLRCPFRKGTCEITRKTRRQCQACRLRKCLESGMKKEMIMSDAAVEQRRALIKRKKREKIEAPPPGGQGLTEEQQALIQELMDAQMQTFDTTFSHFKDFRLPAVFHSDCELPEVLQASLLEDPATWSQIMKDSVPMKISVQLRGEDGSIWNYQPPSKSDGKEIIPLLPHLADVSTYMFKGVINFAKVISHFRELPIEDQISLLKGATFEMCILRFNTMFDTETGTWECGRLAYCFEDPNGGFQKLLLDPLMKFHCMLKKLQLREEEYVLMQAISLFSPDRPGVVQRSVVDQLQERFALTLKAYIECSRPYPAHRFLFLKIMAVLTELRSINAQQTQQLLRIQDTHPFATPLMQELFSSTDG
Compound,Potency [1],Potency [2],Potency [3],outcome [4],Potency [5],Potency [6],max activation [7],Potency [8],outcome [9],Potency [10],Potency [11],Potency [12],Potency [13],Potency [14],Potency [15]
O=C1C(c2[nH]c3ccccc3c2O)=Nc2ccccc21,inactive,inactive,inactive,inactive,inactive,inactive,3.64% (inactive),891 nM (active),inactive,inactive,inactive,inactive,inactive and 34.7 µM (active),inactive,inactive
CC(C)CCCCCCCOC(=O)CCCCC(=O)OCCCCCCCC(C)C,inactive,inactive,inactive,inactive,inactive,50.4 µM (active) and inactive,–,–,–,inactive,92.8 µM (active) and inactive,inactive,inactive,inactive,inactive
CCOC(=O)n1ccn(C)c1=S,inactive,inactive,inactive,inactive,inactive,inactive,-4.98% (inactive),inactive,inactive,inactive,inactive,inactive,–,inactive,inactive
CCCCCCCC=O,inactive,inactive,inactive,inactive,inactive,inactive,–,–,–,inactive,inactive,inactive,–,inactive,inactive
CC(=O)OCCOC(C)=O,inactive,inactive,inactive,inactive,inactive,inactive,–,–,–,inactive,inactive,inactive,–,inactive,inactive
CSc1ccc(Cl)cc1,inactive,inactive,inactive,inactive,inactive,inactive,–,–,–,inactive,inactive,inactive,–,inactive,inactive
CCNC(=S)NCC,inactive,inactive,inactive,inactive,inactive,inactive,–,–,–,inactive,inactive,inactive,–,inactive,inactive
NCCCCCCN,inactive,inactive,2.75 µM (active) and 19.3 µM (active),inactive,inactive,inactive,–,–,–,32 µM (active) and 35.6 µM (active),inactive,inactive,–,inactive,inactive
C=CC(=O)OCCC(=O)O,inactive,inactive,inactive,inactive,inactive,inactive,–,–,–,23.2 µM (active) and inactive,104 µM (active) and inactive,inactive,–,inactive,inactive
CC(O)CC(C)(C)O (stereo unspecified),inactive,inactive,inactive,inactive,inactive,inactive,–,–,–,inactive,inactive,inactive,inactive,inactive,inactive
C=CC(C)CCCC(C)(C)O (stereo unspecified),inactive,inactive,inactive,inactive,inactive,inactive,–,–,–,31.7 µM (active),inactive,inactive,–,43.6 µM (active) and inactive,inactive
COc1ccc(CCC(C)=O)cc1,inactive,inactive,inactive,inactive,inactive,inactive,–,–,–,inactive,28.3 µM (active) and inactive,inactive,22.4 µM (active) and 20.4 µM (active),inactive,inactive
CCCCCCCCCCCC(=O)OC,inactive,inactive,inactive,inactive,inactive,inactive,–,–,–,inactive,inactive,inactive,–,inactive,inactive
CC(=O)OCc1ccco1,inactive,60.8 µM (active) and inactive,15.3 µM (active) and inactive,inactive,inactive,60.8 µM (active) and inactive,–,–,–,inactive,70.6 µM (active) and inactive,inactive,–,inactive,inactive
CC(=O)CCC=C(C)C,inactive,inactive,inactive,inactive,inactive,inactive,–,–,–,inactive,inactive,inactive,–,inactive,inactive
CCO[Si](CCCN)(OCC)OCC,inactive,inactive,inactive,inactive,inactive,inactive,–,–,–,inactive,inactive,inactive,–,inactive,inactive
CC(=O)c1ccc(O)cc1,inactive,inactive,inactive,inactive,inactive,inactive,–,–,–,inactive,inactive,inactive,–,inactive,inactive
NCCNCCN,inactive,inactive,inactive,inactive,inactive,inactive,–,–,–,63.5 µM (active),inactive,inactive,71.2 µM (active) and inactive,inactive,inactive
CCCCCC(=O)O,inactive,inactive,inactive,inactive,inactive,inactive,–,–,–,inactive,71.1 µM (active) and inactive,inactive,inactive,inactive,inactive
